According to ChEMBL document CHEMBL3988442, “University of Dundee, Small-Polar-MMV Screening Library” (2021):
Out of some 48,000 compounds screened, about 13,000 (27%) showed an effect of 50% or more. This is one part of the list.

Tested on: Wolbachia pipientis
Assay: Anti-Wolbachia Cell-Based Screen
Type: functional
Parameters: scale not given: in the data most compounds retested in dose-response had high values
Conditions: 5 µM

SMILES | Percent Effect [%]
O=C(CN1CCCC1c1nc(-c2ccccn2)no1)N1CCOCC1 (configuration not stated) | -3.547
CCC(O)CNC(=O)c1coc(COc2ccc3sc(C)nc3c2)n1 (configuration not stated) | 7.295
O=C(O)C(F)(F)F.O=C(O)C(F)(F)F.O=C(c1cccnc1)N1Cc2nccn2CC(COc2cccnc2)C1 (configuration not stated) | 111
CC(C)Cc1n[nH]c(C2CC(=O)N(CC(C)C)C2)n1 (configuration not stated) | -3.52
CN(CCCc1ccccc1)C(=O)c1cn2c(n1)CNCC2 | 13.8
CC(C)C(=O)N1CCC(c2c(C(N)=O)sc3ccccc23)C1 (configuration not stated) | 99.6
COCCN1CCC2(COCCN(C(=O)Cc3cccs3)C2)C1.O=C(O)C(F)(F)F (configuration not stated) | 3.842
O=C1CCCN1CCN1CC[C@@]2(O)CCN(c3ncccn3)C[C@H]2C1 | -11.72
CC1(C)CN(S(=O)(=O)N2CCOCC2)CC1c1ccccc1 (configuration not stated) | -33.51
COC(=O)c1cccc(C(=O)N2CCCCC2CCn2ccnc2C)c1 (configuration not stated) | -0.7359
CC1CCN(CCNC(=O)c2cncnc2C(C)C)CC1 | -7.999
CO[C@@H]1CO[C@@]2(CCCN(Cc3nc(C)cs3)C2)C1.O=C(O)C(F)(F)F | 128.3
CC(C)c1n[nH]c(C2CN(CC(=O)N(C)Cc3ccco3)CCO2)n1 (configuration not stated) | -2.203
COc1cc(CNC(=O)CNc2cc(Cl)ccc2OC)ccn1 | -1.117
CCS(=O)(=O)N1CCC2(CC1)CC1(CCN(CCOC)CC1)C(=O)N2C.O=C(O)C(F)(F)F | -5.19
COCCSc1ccc(-n2cccn2)nn1 | 0.3938
CC(c1ccccc1)N(C)CC(=O)NCCC#N (configuration not stated) | 10.46
C=Cn1ncc(CN2C[C@@H]3CCCN3C[C@@H]2CCSC)c1C | 137.5
O=C(NCC1CCN(CCc2ccccc2)C1)c1c(F)cccc1F (configuration not stated) | -12.95
O=S(=O)(NCc1cc2n(n1)CCNC2)c1ccc(OC(F)(F)F)cc1 | 12.96
CC(C)NC(=O)N1CCCC2(CCCCN2)C1 (configuration not stated) | -45.21
O=C(c1cn[nH]c1)N1CCC2(CCCN(Cc3ccc(F)c(F)c3)C2)C1 (configuration not stated) | -7.691
Cc1ccc(NC2CCN(C(=O)COc3cccc(F)c3)CC2)nn1 | 99.48
CN(C)S(=O)(=O)c1ccc(CN2CCC(C(N)=O)CC2)o1 | -3.214
COC(=O)C(NC(=O)Nc1ccc(C(C)=O)cc1)C(C)C (configuration not stated) | 123.5
CNS(=O)(=O)c1cc(C(=O)NC2COc3ccccc32)cc(C)c1C (configuration not stated) | 105.8

SMILES | Percent Effect [%]
Cc1ncsc1CN1CC[C@H]2OCC[C@@]2(C(=O)NCC2CC2)C1 | 4.364
CNS(=O)(=O)c1cccc(CNc2cc(C(F)(F)F)ccn2)c1 | -5.444
COCCNC(=O)c1cc(C2CC2)nc2onc(C3CCNC3)c12 (configuration not stated) | 98.56
O=C(NCc1ccc2c(c1)OCO2)[C@H]1C=CCN1c1ncccn1 | 120.2
CCN1CCN(c2ncc(-c3cc(C)no3)c(-c3ccco3)n2)CC1 | 110.6
CCn1cnnc1CNC(=O)N1CCN(c2nccs2)CC1 | 84.21
CCOCCn1nc(C)cc1C(=O)N1CCOCC(CO)C1 (configuration not stated) | -4.092
Cc1cnc(C)c(N2CCN(CCCc3[nH]nc(C)c3C)CC2)n1 | 13.39
CNC(=O)c1cc2c(nc1N(C)C)CCN(C)CC2.O=C(O)C(F)(F)F.O=C(O)C(F)(F)F | 0.7225
O=C(c1cccs1)N1CCCC(c2cc(C(F)F)n3ncnc3n2)C1 (configuration not stated) | 74.84
CCc1cnc(CN(C)C2CCN(CCc3ccccn3)C2)o1 (configuration not stated) | -9.613
c1ccc(COC[C@@H]2CC[C@H]3[C@H](CCN3c3ncccn3)O2)nc1 | -9.448
Fc1ccc2[nH]c([C@H]3CCN(C4CCOCC4)C3)nc2c1 | -0.03029
Cc1nnc(CN(Cc2ccc3c(c2)OCO3)C2CCC(C)CC2)o1 (configuration not stated) | 119.4
CCCN1CCC(NC(=O)c2csc(C)c2C)CC1 | 2.027
N#Cc1cc(NS(=O)(=O)c2ccc(C(=O)O)cc2F)ccc1F | -1.66
CCC(=O)Nc1cccc(OCC(=O)N2C[C@H]3CC[C@H]2C3)c1 | 93.75
CCc1ncc(C(=O)NCC2CCN(Cc3ccncc3)CC2)cn1 | -2.292
COCc1ccc(C(=O)N2CCCN(c3ccc(F)cc3)CC2)s1 | -6.209
Cc1ccc(CN2CCS(=O)(=O)C(C)(C)C2)cc1C | 113.6
CCOc1nnc(CNC2CCCN(c3ccc(C)nn3)C2)s1 (configuration not stated) | 6.809
CC(C)c1ccc(CNC(c2ccc(F)cn2)C(C)C)cc1 (configuration not stated) | 100.5
O[C@@H]1C[C@@H](c2nc(-c3ccc(OC(F)(F)F)cc3)no2)N(CC2CC2)C1 | 9.042
CC(C(=O)N1CCN(c2ncccn2)CC1)n1cncn1 (configuration not stated) | 114.6
COc1ccc2c(c1)C(=O)N(C)C1(CCN(CC3CC3)CC1)N2 | -12.56
COc1ccc(C(=O)NC2COc3ccccc3C2)cc1OCC(=O)O (configuration not stated) | -8.358

SMILES | Percent Effect [%]
CC(C)OCc1ncn2c1CN(Cc1cnn(C)c1)CCC2.O=C(O)C(F)(F)F | -6.941
CC(C)c1nnc2n1CCN(CC(=O)Nc1sccc1C#N)C2 | -2.717
COCCN1CCCC2(CCN(c3nc(C)nc4ccsc34)C2)C1=O (configuration not stated) | -7.564
Cc1cc(O)cc(=O)n1CCCC(=O)Nc1n[nH]c2ccccc12 | 106.8
COc1cc(OC)c(-n2nnc(C(=O)O)c2C)cc1Cl | -3.799
CCOCCC(=O)N1CCCN(Cc2csc(CC)n2)CC1 | -3.622
COCCN1CC2(CCC1=O)CCN(Cc1nnc(C)o1)CC2 | 2.828
C[C@H]1C[C@H]2CN(C(=O)c3ccncn3)CC[C@H]2O1 | 2.98
CO[C@H]1CN(C(=O)c2ccc3oc(C)cc3c2)C[C@@]12CCCO2 | 96.35
O=C(O)C(F)(F)F.O=C(c1ccco1)N1CCc2c(COCC3CC3)cncc2C1 | -15.15
CC(c1nc(C2CC2)no1)N(C)Cc1ccc2c(c1)OCCO2 (configuration not stated) | 0.3167
CC(C)NC(=O)c1sc2ccccc2c1[C@H]1CC[C@H](CN)CC1.Cl | 141.4
Cn1cc(CN2CCCN(CCCc3ccccc3)CC2)cn1 | 4.066
Cc1cc(C)c2c(c1)C(NCc1nnc3n1CCC3)CCCO2 (configuration not stated) | -14.27
Cc1csc(C(Cc2ccsc2)NC(=O)Cn2cccnc2=O)n1 (configuration not stated) | 109.1
O=C(CSC1CCc2ccccc2NC1=O)NCCO (configuration not stated) | -0.2821
NC(=O)COc1cccc(CN2CCCC2c2ccc[nH]2)c1 (configuration not stated) | 11.28
COCCC(=O)N(Cc1ccccn1)Cc1ccccc1C | 13.85
COc1ccc(N2CCN(C(=O)CCCc3cn[nH]c3)CC2=O)cc1 | -15.55
Fc1cccc(CN2CCC(c3noc(-c4ccncc4)n3)CC2)c1F | 205.5
Cc1ccc(C(=O)N2CC3(CCNCC3)c3cc(Cl)ccc32)cn1.O=C(O)C(F)(F)F.O=C(O)C(F)(F)F | 107.7
Cc1ccc(CC(NC(=O)CCS(C)(=O)=O)c2ccccn2)cc1 (configuration not stated) | -19.62
Cc1[nH]c(-c2ccccc2)nc1C(=O)N1CCC2(CCCO2)CC1 | -0.5796
CCC(=O)N1CCCN(Cn2nc(C)c(Br)c2C)CC1 | 116.5
CCN(C(C)=O)C1CCN(c2nccc(C3CCCC3)n2)C1 (configuration not stated) | 3.77
Cn1nccc1-c1nc2c(cc1C(=O)O)CCN(C(=O)C1CC1)CC2.O=C(O)C(F)(F)F | -10.62

SMILES | Percent Effect [%]
CCN1CCC2(CC1)C(=O)N(c1ccc(C)nc1)CCN2CC(C)C.O=C(O)C(F)(F)F | -13.38
Cc1nc2c(c(C)c1CC(=O)Nc1ccccc1F)c(=O)[nH]n2C | -18.93
CCCNC(=O)C1CCCN(c2ccc3nncn3n2)C1 (configuration not stated) | 106.8
N[C@@H]1c2ccccc2C2(CCN(C(=O)c3ccccc3O)CC2)[C@H]1O | 0.509
CNC(=O)CN(C)C1CCN(c2ccc(Cl)cc2)CC1 | 12.22
Cn1cccc1C(CNC(=O)c1ccc(F)cc1F)N1CCCCCC1 (configuration not stated) | 2.493
Cc1csc([C@@H]2C[C@@H]3CCN(C(=O)c4cccn4C)C[C@H]3O2)n1 | -10.26
O=C1CCCN1Cc1ncn2c1CN(S(=O)(=O)c1cccs1)CCC2 | -2.152
Cc1nc(N2CCCC2)nc2c1CN(C(=O)N(C)C)CC2 | 100.4
COc1cccc(-n2cc(CN(C)Cc3ccnc(C(C)C)n3)cn2)c1 | 92.54
CC(C)=CCC/C(C)=C/CN1CCN(C)C2(CCNC(=O)CC2)C1 (configuration not stated) | 14.94
O=C(NCC1CCCO1)c1csc(Cc2ccccc2)n1 (configuration not stated) | -0.1841
COc1ccccc1C(=O)N1CC(Cc2nccc3ccn(C)c23)C1 | -2.36
COc1ccccc1C1CCN(C(=O)CN2C(=O)OC(C)(C)C2=O)CC1 | 112.8
CC(C)c1nccn1C1CCCN(C(=O)c2ccc3[nH]nnc3c2)C1 (configuration not stated) | -9.073
O=C(O)c1c(Cl)ncn1-c1ccccc1 | 76.14
CCOC(=O)C1CCCN(Cc2c[nH]nc2-c2cc3ccccc3o2)C1 (configuration not stated) | -24.88
COc1ccc(C(CO)NC(=O)Nc2cccc(C#N)c2)cc1 (configuration not stated) | -8.791
CCn1nnc2cc(C(=O)N3CCCC3Cn3cc(C)cn3)ccc21 (configuration not stated) | -10.21
CC(=O)N1CCN(C(=O)c2sccc2Br)CC1 | -5.711
CN(C)CCN1CCC2(CCCN(C(=O)C3CCC3)C2)CC1.O=C(O)C(F)(F)F.O=C(O)C(F)(F)F | -7.862
CC1(C)CN(C(=O)CCc2nc(-c3ccncc3)no2)CCO1 | 17.48
O=C(NCc1nncn1C1CC1)C1(c2ccc(F)cc2)CCCC1 | -0.2127
Cc1ncc2c(n1)CN(C(C(N)=O)c1ccc(F)cc1)CC2 (configuration not stated) | -2.692
